We go through 92 molecules from PubChem BioAssay AID1813 (Broad Institute, 2009).

Out of some 300,000 compounds screened, about 2,500 (0.83%) were called active. No stated cut-off is given here; in the data, active means inhibition above about 60%; inconclusive means no clear call, values can overlap the other calls; inactive means below that. The entries come from a sample that favours actives as a whole.

A short description of the assay: 5' untranslated region of α-synuclein, MLPCN primary screen (AID 1813).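 Further: H4 neuroglioblastoma cells stably carrying SNCA 5'UTR luciferase fusion; 0% = DMSO wells and 100% = positive control.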 The following applies: alpha-synuclein 5'UTR reporter, inhibitor activity; stronger effect = higher value; tested at 7.5 µM.
In the case of `CCOc1ccc(C(C(=O)NC2CCCC2)N(C(=O)c2snc(C(N)=O)c2N)C2CCCC2)cc1` (configuration not stated), the inhibition was 1.96% (inactive).
As for `COCCNc1nc(N)c([N+](=O)[O-])c(N2CCCCCC2)n1`, the inhibition was 17.3% (inactive).
With `COc1ccc(-c2nc(-c3ccccc3)no2)c(OC)c1` the figure was 68.9% (active); with `N#CC(C(=O)c1ccc(S(=O)(=O)N2CCCCCC2)cc1)c1nc2ccccc2[nH]1` (configuration not stated), -4.96% (inactive); with `CCN(C(=O)c1cc([N+](=O)[O-])ccc1NCc1cccnc1)c1ccccc1`, 14.1% (inactive).
With `CC[C@]1(O)C[C@@H]2CN(CCc3c([nH]c4ccccc34)[C@@](C(=O)OC)(c3cc4c(cc3OC)N(C)[C@H]3[C@@](O)(C(=O)OC)[C@H](OC(C)=O)[C@]5(CC)C=CCN6CC[C@]43[C@@H]65)C2)C1` the figure was 77.2% (active).
On to `Cc1onc(-c2ccccc2Cl)c1C(=O)NCCn1ccc2ccccc21`, for which the inhibition is 29.7% (inactive).
Take `COc1ccccc1NC(=O)C1=C(C)Nc2nc3ccccc3n2C1c1cccs1` (configuration not stated): the inhibition is 106% (active).
The result for `CCN(CC)CCN(C(=O)c1ccc(S(=O)(=O)N2CCOCC2)cc1)c1nc2cc3c(cc2s1)OCCO3` reads -15.5% (inactive).
As for `COc1ccc(-c2cn3ccc(C)cc3n2)cc1`, the inhibition was 92.2% (active).
With `CC(=O)N1C(C)c2ccccc2C(C)(C)CC12CCCCC2` (configuration not stated) the figure was -9.23% (inactive); with `CC(C)CCn1c(=O)c2c(nc3n2CCCN3Cc2ccccc2)n(C)c1=O`, 23.1% (inactive); with `Cc1nc2ccccc2nc(=O)c1NNc1ccc([N+](=O)[O-])cc1`, -109% (inactive).
With `CC(=O)NN1C(=O)c2ccccc2NC1c1ccccc1` (configuration not stated) the figure was 19.3% (inactive).
With `CCCCCn1c(=O)c(C(=O)OCC)c(Cl)c2ccccc21` the figure was 92.6% (active).
Take `COc1ccc(-c2nn(C)c(=O)c3ccccc23)cc1CNC(=O)C1CCCCC1`: the inhibition was -1.05% (inactive).
As for `CCOC(=O)CSC1=C(C#N)C(c2sccc2C)CC(=O)N1` (configuration not stated), the inhibition is 75% (active).
The result for `Cc1csc2nc(O)c(C(=O)NCCN3CCOCC3)c(=O)n12` reads 0.0631% (inactive); that for `CN1C(=O)[C@H]2[C@@H](C3CC3)N3C(=O)CN(Cc4ccccc4)C(=O)[C@@]3(C)[C@H]2C1=O`, -12.7% (inactive).
With `Cc1cccc(-c2nc(Nc3ccc(O)cc3)c3ccccc3n2)c1` the figure was 2.9% (inactive).
With `CN1CCN(CCCNC(=O)c2ccc(/C=C3\Oc4ccccc4N(Cc4ccc(Cl)cc4)C3=O)cc2)CC1` the figure was 96.5% (active); with `Cc1cc(C(=O)CCl)c(C)n1CC1COc2ccccc2O1` (configuration not stated), 21.1% (inactive); with `O=[n+]1c2c(n([O-])c3cc(Br)ccc31)CCC2`, 10.3% (inactive).
Turning to `Cc1ccc2[nH]c(=O)c(CN(C)S(=O)(=O)c3cccc4nonc34)cc2c1`, the inhibition is -5.89% (inactive).
On to `COc1ccc(Cc2nnc(NC(=O)c3ccc(OC)cc3OC)s2)cc1`, for which the inhibition is -62.4% (inactive).
As for `Nc1nonc1-c1nc2ccccc2n1Cc1ccc(F)cc1`, the inhibition was 49% (inactive).
On to `CC12CN3CCN(CC(C3)/C1=N\NC(=O)c1ccccc1N)C2`, for which the inhibition was -83.3% (inactive).
With `COc1ccc(CCNC(=O)c2c(C)nn(-c3ccccc3)c2Cl)cc1` the figure was 14.8% (inactive); with `CCCCN(C)CCNC(=O)CSCc1ccc(C)cc1`, 0.318% (inactive).
Turning to `Cc1ccc2c(c1)NCC(C(=O)NC1CCC(C)CC1)O2` (configuration not stated), the inhibition is -67.9% (inactive).
With `O=C(COC(=O)c1ccc(Cl)nc1)NCc1ccc2c(c1)OCO2` the figure was 17.3% (inactive); with `CCC(=O)NC(Nc1nc2ccc(C)cc2s1)(C(=O)OC)C(F)(F)F` (configuration not stated), 13% (inactive).
With `COc1ccc(C(=O)CC(=O)C(=O)Nc2cc([N+](=O)[O-])ccc2OC)cc1` the figure was -25.8% (inactive); with `CCOc1ccc2nc(N(CCN(C)C)C(=O)c3ccc4ccccc4c3)sc2c1`, -8.13% (inactive).
With `Cc1ccc(S(=O)(=O)N/N=C(\c2ccccc2)C2CC2)cc1`, the inhibition was -11.6% (inactive).
With `CCOc1ccc(C2C(C(=O)NC)=C(C)Nc3nc4ccccc4n32)cc1OC` (configuration not stated) the figure was 10.1% (inactive); with `CCc1ccc2nc(N(CCCN(C)C)C(=O)c3ccc4c(c3)OCCO4)sc2c1`, -34.6% (inactive).
The result for `CCn1c(CNC(=O)c2cc(OC)c(OC)c(OC)c2)cc2cc(C)ccc21` reads -1.14% (inactive); that for `CCCOc1ccc(C(=O)C(CCC(CNCC)C(=O)c2ccc(OCCC)cc2)CNCC)cc1` (configuration not stated), 107% (active); that for `Cc1ccc2nc(-c3ccncc3)cc(C(=O)Nc3ccc4c(c3)OCCO4)c2c1`, 47.2% (inactive).
As for `Cc1nnc(N/N=C/C2CC=CCC2)[nH]c1=O` (configuration not stated), the inhibition is -14.7% (inactive).
With `COc1cc(SC)ccc1C(=O)Nc1nc(C)cs1` the figure was 96.2% (active); with `O=C1CCC([N+](=O)[O-])C(c2ccccc2Br)N1` (configuration not stated), 0.315% (inactive).
The result for `COc1cccc2c(N/N=C/c3ccco3)cc(C)nc12` reads -38.3% (inactive).
The result for `Cc1noc(C)c1/C=N/Nc1ccc2ccccc2n1` reads -146% (inactive); that for `COc1ccc(C(=O)c2c3ccc([N+](=O)[O-])cc3[n+]([O-])n2CCCN)cc1`, 63.1% (active).
Consider `CCCOc1ccccc1C1CC(=O)Nc2cc3c(cc21)OCO3` (configuration not stated), for which the inhibition is 111% (active).
`Cc1ccc2nc(-c3ccncc3)cc(C(=O)Nc3ccc(OC(F)F)cc3)c2c1`: the inhibition was 67.6% (active).
For `O=C(c1ccc(OC2CCN(Cc3ccccn3)CC2)cc1)N1CCCCCC1`, the inhibition was 3.78% (inactive).
Consider `COc1ccccc1C1C2=C(COC2=O)Nc2cc3c(cc21)OCO3` (configuration not stated), for which the inhibition is 98.1% (active).
Consider `Cc1ccc(C2CC(=O)NC(SCC(=O)OCc3ccccc3)=C2C#N)o1` (configuration not stated), for which the inhibition was -11.5% (inactive).
The result for `Cc1cccn2c(=O)c3cc(C(=O)NCCN4CCOCC4)c(=N)n(Cc4cccnc4)c3nc12` reads 97% (active); that for `O=C(O)C1CCN(C(=O)c2cc(F)cc3c2OCOC3)CC1`, 19.4% (inactive).
With `CCOc1cc(/C=N/NC(=O)CN2CCCCC2)ccc1O` the figure was 1.96% (inactive); with `O=C(CN1C(=O)C2C3C=CC(C3)C2C1=O)NCCc1ccccc1Cl` (configuration not stated), -1.36% (inactive); with `CSc1ncc(Sc2ccccc2)c(C(=O)O)n1`, 9.17% (inactive).
Consider `CC(=O)N1c2ccc(S(=O)(=O)N3CCCC(C(=O)Nc4cccc(F)c4)C3)cc2CC1C` (configuration not stated), for which the inhibition is 4.33% (inactive).
With `Nc1ccc2nn(-c3ccc(Cl)cc3)nc2c1` the figure was -27.3% (inactive); with `CCN1CCN(c2cc3nc(C)n(Cc4ccccc4)c(=O)c3cc2NC(=O)c2ccccc2F)CC1`, 65.1% (active); with `COc1ccc(/C=C2\SC(=S)N(CCCC(=O)NC3CCCC3)C2=O)cc1OC`, 83.7% (active).
With `CN(NC(=O)c1ccccc1F)c1nc(C(F)(F)F)nc2ccccc12` the figure was 39.8% (inactive).
With `O=C(C[n+]1ccc2c(c1)nnn2-c1ccccc1)c1ccc(Cl)cc1` the figure was 9.87% (inactive); with `O=C(CNC(=O)Cc1ccccc1)NCC(=O)OCC(=O)c1ccccc1Cl`, -27.1% (inactive).
As for `CCN1CCN(CC(=O)c2cc(OC)c(OC)c(OC)c2)CC1`, the inhibition was -44% (inactive).
The result for `CCc1noc(C)c1C(=O)N1CCCC(N2CCN(c3ccc(F)cc3)CC2)C1` (configuration not stated) reads 14.8% (inactive); that for `CCCCN(C(=O)c1ccc(C)o1)c1c(N)n(CCCC)c(=O)[nH]c1=O`, 11.8% (inactive).
As for `Cc1ccc(Nc2nc(Cl)c(C=O)s2)cc1`, the inhibition was -26.4% (inactive).
With `O=C1CCCC2=C1C(c1cccs1)n1nc(SCc3ccccc3)nc1N2` (configuration not stated) the figure was 37.2% (inactive).
The result for `CCOC(=O)c1c(C)[nH]c(C)c1S(=O)(=O)NCCCc1ccco1` reads 0.398% (inactive); that for `Oc1ccc2ccccc2c1N=Nc1nccs1`, 87.4% (active).
With `O=C(O)CCn1c(SCc2cc(=O)n3ccccc3n2)nc2ccsc2c1=O` the figure was -7.14% (inactive); with `O=C(NCCN1CCOCC1)c1ccc(/C=C2\Sc3ccccc3N(Cc3ccc(F)cc3)C2=O)cc1`, 14% (inactive); with `CCN1CCN(C(c2cccnc2)c2cc(Cl)c3cccnc3c2O)CC1` (configuration not stated), -29.1% (inactive).
Take `Cc1oc(-c2ccccc2Cl)[n+]([O-])c1C`: the inhibition was 34.1% (inactive).
On to `COc1cc2cc(C(=O)N/N=C/c3cccc(OC)c3OC)[nH]c2cc1OC`, for which the inhibition was 22.3% (inactive).
As to `CC(=O)c1ccc(S(=O)(=O)N2CCC3(CC2)OCCO3)cc1`, the inhibition is -7.06% (inactive).
The result for `Cc1nnc(N/N=C/c2ccccn2)[nH]c1=O` reads 117% (active); that for `O=C(Nc1ccc(NC(=O)c2ccccc2F)cc1)c1ccccc1F`, -42.3% (inactive).
Regarding `CC(=O)c1ccc(Oc2cc(C)nc(-n3nc(C)cc3C)n2)cc1`, the inhibition is 80.1% (active).
With `Cc1ccc(NC(=O)OCc2cncs2)cc1` the figure was -112% (inactive); with `Cc1ccc(CC(=O)N(C)CC(=O)N(CC(C)C)c2c(N)n(CC(C)C)c(=O)[nH]c2=O)cc1C`, 15% (inactive).
The result for `COc1ccc(C(=O)NCC2CCCN2S(=O)(=O)c2cccs2)cc1OC` (configuration not stated) reads 19.5% (inactive).
Take `COC(=O)Cc1csc(/N=C/c2c(O)n(-c3cccc(C(F)(F)F)c3)c(=O)c3ccccc23)n1`: the inhibition is 81.8% (active).
The result for `Cc1ccc2nc(SC(C)C(=O)NCc3ccco3)[nH]c2c1` (configuration not stated) reads 30% (inactive); that for `COc1ccc(Br)c2c1C(=O)CC2`, 8.26% (inactive); that for `COC(=O)c1c(NC(=O)COc2ccc(Cl)cc2Cl)sc2c1CC(C)(C)NC2(C)C`, 102% (active).
The result for `CSc1nnc(NC(=O)c2nc(S(=O)(=O)Cc3ccc(C)cc3)ncc2Cl)s1` reads -15.6% (inactive); that for `COc1ccccc1C(=O)NNC(=O)CCN1C(=O)/C(=C\c2ccccc2)SC1=S`, 8.03% (inactive); that for `Cc1c(NC(=O)c2c([N+](=O)[O-])cnn2C)c(=O)n(-c2ccccc2)n1C`, 3.28% (inactive).
Take `COc1cc2c(cc1OC)/C(=C/C(=O)c1ccc(NC(C)=O)cc1)NCC2`: the inhibition was 22.9% (inactive).
With `CC(C)C(NS(=O)(=O)c1cccs1)C(=O)Nc1nc(C(C)(C)C)cs1` (configuration not stated) the figure was 24.5% (inactive); with `CCOc1ccccc1NC(=O)Cn1nnc(C(=O)NCc2cccs2)c1N`, 84.9% (active).

The term inhibition denotes the drop in the measured response relative to a control, in per cent.
